Shiga inhibitor – Shiga toxin inhibition; 290,000 tested, 9.2% active; Vero cells, Shiga toxin protein synthesis inhibition reporter; inhibition, % at 38.7 µM; in the data active = inhibition mostly above about 28%, no sharp cut-off; inactive = mostly below about 43%; note: 0% is about no effect
Sm TGR inh – blocks Schistosoma mansoni thioredoxin glutathione reductase. 360,000 tested, 3% active. Potency, µM (doses to about 114 µM), for inactives: top-dose activity change, negative = inhibition, most hits filed as inhibitors. Q962Y6. purified TGR, DTNB reduction, TNB absorbance 405 nm. AID 485364; note: potency is the fitted concentration of half-maximal effect; % is set by controls: 0 for no effect and ±100 for the full control effect; nearly all actives have a fitted effect of over 60% in size
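First, TGR (20 nM dispensed) and NADPH were mixed with compound. Second, a 15 min room-temperature incubation followed. Third, further NADPH and then DTNB were added to start the reaction. Finally, TNB absorbance was monitored kinetically.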
CHX counter – affects cycloheximide protein synthesis inhibition readout, counter-screen | AID 2314 | cell reporter, cycloheximide protein synthesis inhibition counterscreen | max response, % | 300,000 tested, 12% active; in the data active = max response mostly above about 13%, no sharp cut-off; inactive = mostly below about 14%; note: read at 38.3 µM for the half of the compounds with a filed dose; 0% is about no effect
TbPYK inhibitor – inhibitors of Trypanosoma brucei pyruvate kinase | Q57TT1 | TbPYK enzyme, Kinase-Glo Plus ATP luminescence, 45 min | Potency, µM (titrated, usually from 76.8 µM), for the others: at the highest dose activity, negative = inhibition, most hits filed as inhibitors | 410,000 tested, 0.12% active; note: potency is the fitted concentration of half-maximal effect; % is set by controls: 0 for no effect and ±100 for the full control effect; nearly all actives have a fitted effect of over 50% in size
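TbPYK + substrate in 50 mM TEA pH 7.2, 100 mM KCl, 10 mM MgCl2, 0.05% BSA, 0.01% Tween-20; cpd pinned; ADP 130 uM final; 45 min RT; Kinase-Glo Plus 10 min; luminescence endpoint.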
LmPK inh – LmPK (Leishmania mexicana) enzyme inhibition; Potency, µM (top dose mostly 57.5 µM), for inactives: top-dose activity change, negative = inhibition, actives largely listed as inhibitors; purified LmPK, Kinase-Glo ATP luminescence, 1 h; 290,000 tested, 0.37% active; note: potency is the fitted concentration of half-maximal effect; % is set by controls: 0 for no effect and ±100 for the full control effect
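Purified LmPK (0.1 nM) with 0.5 mM PEP and 0.1 mM ADP in imidazole buffer pH 7.2 with MgCl2/KCl, 1 h at room temperature. ATP formed was read by luciferase luminescence and normalized to no-enzyme and uninhibited controls.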
Giardia FBPA inh – inhibitors of Giardia lamblia fructose-1,6-bisphosphate aldolase; A8B2U2; purified Giardia FBPA; Potency, µM (doses to about 59.6 µM), for the others: at the highest dose activity, negative = inhibition, actives largely listed as inhibitors; 290,000 tested, 0.71% active; note: potency is the fitted concentration of half-maximal effect; % is set by controls: 0 for no effect and ±100 for the full control effect; nearly all actives have a fitted effect of over 55% in size
Target sequence (A8B2U2 whole entry, looked up): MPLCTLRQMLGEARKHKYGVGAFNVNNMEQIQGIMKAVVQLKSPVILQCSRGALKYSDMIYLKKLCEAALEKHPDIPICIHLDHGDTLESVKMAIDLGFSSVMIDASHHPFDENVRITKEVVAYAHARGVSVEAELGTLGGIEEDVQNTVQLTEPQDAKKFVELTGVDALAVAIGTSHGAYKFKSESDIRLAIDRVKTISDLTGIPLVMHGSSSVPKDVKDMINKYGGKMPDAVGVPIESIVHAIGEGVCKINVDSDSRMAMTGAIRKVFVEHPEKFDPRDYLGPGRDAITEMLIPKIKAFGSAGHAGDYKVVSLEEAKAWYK
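Giardia FBPA (40 nM reagent) was preincubated 10 min at RT with compound (up to 57.5 uM final), then substrate plus GAPDH/TPI/NAD/arsenate coupling system with diaphorase/resazurin was added; resorufin fluorescence (525/598 nm) was read after 20 min.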
* = called active by the depositor; ? = inconclusive; . = no result shown; [ ] = remark or other dose. Shown is part of a subset that was picked to be rich in hits. Unless noted, calls come from the whole dose curve; as a rule, active = well fitted curve in the direction sought with a large enough effect; inconclusive = small, poorly fitted or top-dose-only effect, or another doubt; inactive = no such curve, though single readings can be large; an effect the other way counts as inactive or inconclusive.

SMILES | Shiga inhibitor | Sm TGR inh | CHX counter | TbPYK inhibitor | LmPK inh | Giardia FBPA inh
Clc1ccc(-c2ccn[nH]2)cc1 | 147* | 1% | 53* | 3% | 4%[11.5 µM] | 9%
O=C(c1cc(COc2c(F)cccc2F)on1)N1C[C@H]2CC[C@H]1C2 | 103* | 4% | 76* | 6% | -4% | .
Cc1cc(F)ccc1N1CCC(N2CCN(CCC(C)C)C(CCO)C2)CC1 (centres undefined) | -20 | 2% | 1 | -1% | 0% | 8%
O=C(Nc1cccc2cccnc12)OCc1ccccc1 | 50 | . | 30* | . | . | .
Cc1cc(NCCCN2CCOCC2)n2ncc(-c3ccc(Cl)cc3)c2n1 | 59 | 7% | 22* | 10% | 0% | -11%
Nc1nccnc1C(=O)OCC(=O)C12CC3CC(CC(C3)C1)C2 | . | -3% | . | -3% | . | .
COc1ccc(N=Cc2oc3ccc4ccccc4c3c2O)cc1 | 72* | 3% | 50* | -3% | -10% | -2%
COc1cccc(C(=O)Nc2ccc(Cl)c(C(F)(F)F)c2)c1 | 88* | 17% | 51* | 2% | 4% | -13%
Nc1ccccc1Nc1ccccc1 | -2 | 4% | -4 | -18% | -6% | -18%
Cc1cccc(NC(=O)CSc2nc3n[nH]c(C)c3c(=N)n2-c2cccc(Cl)c2)c1 | . | 1% | . | -3% | . | .
O=C(N/N=C/c1ccc2c(c1)OCO2)c1ccc(NS(=O)(=O)c2cccs2)cc1 | 81* | -6% | 24* | -8% | -5% | 4%
CC1(C)CC(NC(=O)COc2ccccc2Cl)CC(C)(C)N1 | 95* | . | 28* | 0% | -4% | 0%
COc1cccc(OCc2ccc(C(=O)NCC3CCCO3)cc2)c1 (centres undefined) | 37* | 7% | 28* | -2% | -1% | -2%
Cc1ccc(N=Nc2ccc(O)c3ncccc23)cc1C | 100* | ? | 28* | -2% | 0% | -1%
Nc1nc(-c2c[nH]c3ccccc23)cs1 | 44 | 29% | 17 | -15% | 9% | -23%
CCc1nn2c(=O)cc(COC(=O)c3ccccc3NC(=O)c3ccc(C(C)(C)C)cc3)nc2s1 | . | 9% | . | -9% | . | .
Cc1ccc(C2CC(=O)n3nc(-c4ccc(Cl)cc4)nc3S2)cc1 (centres undefined) | . | 15% | . | -10% | . | .
COC(=O)C1CCN(C2CN(Cc3ccc(C)cc3)S(=O)(=O)C2)CC1 (centres undefined) | . | . | . | 2% | . | .
Cc1ccc(NC(=O)c2ccc([N+](=O)[O-])o2)cc1C | 108* | ? | 41* | 0% | -15% | -24%
Cc1ccc(C(=O)COC(=O)C(CC(C)C)NC(=O)C2CCC(C)CC2)cc1 (centres undefined) | . | -2% | . | 1% | . | .
CC(=O)OCC1OC(C#Cc2ccc(F)cc2F)C=CC1OC(C)=O (centres undefined) | . | . | . | . | . | 0%[12.9 µM]
COc1cc(OC)nc(Oc2cc(C=O)ccc2OC)n1 | 19 | 9% | -1 | 0% | -3% | 5%
CO/N=C(\Cn1ncc(N2CCCC2)c(Br)c1=O)c1ccc(Cl)cc1 | -9 | 1% | -1 | -4% | 0% | -3%
Cc1ccc(S(=O)(=O)N(C)C[C@H]2OCCCC[C@@H](C)Oc3ccc(N(C)C)cc3C(=O)N([C@H](C)CO)C[C@@H]2C)cc1 | . | . | . | 7.9µM* | . | .
c1ccc(Nc2nc(-c3ccccc3)nc3ccccc23)cc1 | . | -24% | -3 | -1% | 10% | 3%
COc1cc(/C=C/c2ccc3cccc(O)c3n2)c(Br)cc1O | 93* | -10% | 40* | . | -1% | 7%
O=C(CSc1ccccc1)NC1CCCCCCC1 | 62* | -2% | 40* | -2% | 1% | 1%
COC(=O)NC(NS(=O)(=O)c1ccccc1)(C(=O)OC)C(F)(F)F (centres undefined) | -2 | 9% | 1 | -2% | -2% | 1%
COC(=O)C1=C(C)N(Cc2ccccc2)[C@]23O[C@](C(=O)OC)(C(=O)N2C1c1ccccc1)C1CCOC(=O)C13 (some centres undefined) | . | . | . | . | . | -1%[12.9 µM]

Bioassay records as filed in PubChem.
